# Screening data: PubChem BioAssay, several laboratories
# BoNT-F LC inh: blocks Botulinum neurotoxin F light chain protease; 0.22% of 360,000 active; AID 588497; Multiplex microsphere protease cleavage assay, flow cytometry; inhibition, % at 10 µM; in the data active means inhibition above about 35%, passing the limit was not always enough; inconclusive means no clear call, values can overlap the other calls; further: plate controls were buffer without enzyme for full effect and enzyme alone for no effect
# Anthrax LF inh2: anthrax lethal factor protease inhibition | AID 588501 | inhibition, % at 10 µM | 0.12% of 360,000 active | P15917 | multiplex microsphere protease cleavage assay, LF; further: plate controls were buffer without enzyme for full effect and enzyme alone for no effect
# Target sequence (P15917 whole entry, looked up): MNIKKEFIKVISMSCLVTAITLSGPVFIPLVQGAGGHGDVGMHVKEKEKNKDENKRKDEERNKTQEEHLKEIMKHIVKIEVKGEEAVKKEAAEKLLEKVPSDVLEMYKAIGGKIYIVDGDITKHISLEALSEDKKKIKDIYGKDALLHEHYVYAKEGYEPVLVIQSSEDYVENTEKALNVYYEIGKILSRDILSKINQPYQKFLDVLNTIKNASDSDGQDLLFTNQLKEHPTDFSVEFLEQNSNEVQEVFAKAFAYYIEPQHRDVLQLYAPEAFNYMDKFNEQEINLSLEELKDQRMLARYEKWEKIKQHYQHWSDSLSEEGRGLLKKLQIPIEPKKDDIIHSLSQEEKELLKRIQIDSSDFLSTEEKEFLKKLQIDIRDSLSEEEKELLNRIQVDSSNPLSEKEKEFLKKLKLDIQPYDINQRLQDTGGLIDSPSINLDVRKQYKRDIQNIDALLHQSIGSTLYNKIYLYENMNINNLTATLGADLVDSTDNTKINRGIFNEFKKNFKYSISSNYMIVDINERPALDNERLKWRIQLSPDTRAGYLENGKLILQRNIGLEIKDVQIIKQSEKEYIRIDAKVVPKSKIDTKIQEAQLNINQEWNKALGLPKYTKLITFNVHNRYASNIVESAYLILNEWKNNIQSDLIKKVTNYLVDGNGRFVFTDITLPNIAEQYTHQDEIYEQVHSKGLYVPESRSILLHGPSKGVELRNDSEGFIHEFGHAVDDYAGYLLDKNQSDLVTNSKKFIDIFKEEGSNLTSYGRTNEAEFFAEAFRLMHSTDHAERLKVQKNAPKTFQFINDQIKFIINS
# MazF activator: activators of E. coli MazEF toxin-antitoxin RNase; P0AE70; FAM/BHQ RNA-DNA oligo cleavage fluorescence, 5 h; activation, % at 20 µM; 0.32% of 350,000 active; AID 504720; in the data active means activation above about 50%
# BoNT-A LC inh2: BoNT A light chain protease inhibition; multiplex microsphere protease substrate cleavage, flow cytometry; inhibition, % at 10 µM; 0.17% of 360,000 active; AID 588499; further: plate controls were buffer without enzyme for full effect and enzyme alone for no effect
# Bead autofluor: flagged as autofluorescent in microsphere protease counterscreen; compound autofluorescence counterscreen, microsphere flow cytometry; hits give high values; fluorescence intensity (no concentration beside the values); 3.1% of 360,000 active; AID 624483; in the data active means fluorescence intensity above about 16000; inconclusive means no clear call, values can overlap the other calls
# VHR inh abs: inhibitors of human VHR1 phosphatase (DUSP3). P51452. recombinant VHR phosphatase, pNPP absorbance. inhibition, % at 13.3 µM. 0.52% of 290,000 active. AID 1654; in the data active means inhibition above about 50%
# An asterisk follows results filed as active; ? = inconclusive; · = no result given; + = active, no number. An excerpt weighted towards active compounds, which were near 4.1% of everything screened. Unless noted, no stated cut-off is given here; in the data, active means inhibition above about 30%; inconclusive means no clear call, values can overlap the other calls; inactive means below that.
SMILES,BoNT-F LC inh,Anthrax LF inh2,MazF activator,BoNT-A LC inh2,Bead autofluor,VHR inh abs
Cc1ccccc1NC(=O)/C(C#N)=C\c1cccnc1,-6,0,-7,?,17365*,10
CN1/C(=C/C(=O)c2cccs2)Sc2ccccc21,-1,6,·,1,20294*,39
Cc1ccc(C(=O)NNC(=O)c2ccccc2O)cc1S(=O)(=O)N1CCCCC1,·,·,-1,·,·,·
O=C(c1cc(-c2ccc(Cl)c(Cl)c2)on1)N1CCN(c2ccccc2)CC1,-4,-4,-7,-5,21958*,15
CCN(CC)CC#CCC(O)(c1ccccc1)C1CCCCC1 (stereo not drawn),-2,-9,-7,0,5357,24
COc1cc(C(=O)Nc2ccc3c(c2)OCCO3)c(-n2cnnn2)cc1OC,-1,-2,-6,0,22353*,19
COc1cc(OC)cc(C(=O)NCc2ccc3c(c2)OCO3)c1,?,9,10,-1,3997,10
CC(=NCCN1CCOCC1)c1c(O)n(Cc2ccccc2)c(=O)[nH]c1=O,9,-12,-6,5,13970,14
CCc1nnc(NC(=O)CN2CCN(C3CCCCC3)CC2)s1,-5,-2,11,-1,7712,6
CSc1nc(N(C)CCO)c2sc3nc(-c4ccco4)c4c(c3c2n1)CCC4,-1,-2,-1,?,22092*,30
COc1ccc(C2CC(c3ccccc3)=NN2C(=O)COC(=O)c2nc3nc(C)cc(C)n3n2)cc1 (stereo not drawn),0,-3,-10,0,4248,10
COc1ccccc1N(C(=O)c1snc(C(N)=O)c1N)C(C(=O)NC1CCCC1)c1ccco1 (stereo not drawn),-2,-1,3,-1,23621*,28
COc1cc(Cn2c3ccc(NC(=S)NCc4ccc(C)cc4)cc3c(=O)n2C)ccc1F,-8,0,·,0,3795,·
O=C(NCc1ccccn1)C1CCN(Cc2cnn(-c3ccccc3)c2-n2cccc2)CC1,3,-2,3,1,22540*,-10
Cc1cc(S(=O)(=O)N2CCOCC2)ccc1OCC(=O)NCCCn1ccnc1,-23,0,8,-2,3031,2
CCOC(=O)CSc1nnnn1-c1cc(OC)ccc1OC,0,-2,1,0,16299*,0
Cc1ccc2nc(SCC(=O)Nc3nonc3C)[nH]c2c1,-12,-3,-4,-2,3814,54*
CCN(CC)S(=O)(=O)c1ccc2oc(C(=O)Nc3ccc(OC)cc3OC)c(C)c2c1,-6,-2,0,-3,24222*,28
C=CCc1ccccc1OCC(O)CN1CCN(c2ccc(OC)cc2)CC1 (stereo not drawn),-7,-5,-1,?,23665*,28
Cc1c(C)c2cc(Cl)c(O)c(CN(C)C)c2oc1=O,4,-6,-2,0,5660,0
COc1ccc(C)cc1N(CC(=O)N1CCCCCC1)S(=O)(=O)c1ccc(C)cc1,-4,-2,1,-1,6608,2
O=C(CSCc1n[nH]c(=O)[nH]1)NCCOc1cccc(Oc2ccccc2)c1,-4,1,-3,-1,19843*,0
Cc1cc(S(=O)(=O)N2CCCC2)c(C)s1,-4,0,2,-3,20695*,15
Cc1ccc(S(=O)(=O)N2CCN(C(=O)CC(C)C)CC2)cc1,-3,-4,-10,0,4590,-5
COc1ccn(C2CCCCO2)c(=O)n1 (stereo not drawn),-9,0,-8,-1,3651,·
SMILES,BoNT-F LC inh,Anthrax LF inh2,MazF activator,BoNT-A LC inh2,Bead autofluor,VHR inh abs
COCCNC(=O)CSc1nc2ccccc2c(=O)n1-c1cccc(OC)c1,-6,0,7,-4,21564*,-1
CCc1nc2ccc(C(=O)N3CCN(S(=O)(=O)CC)CC3)cn2c1N(CC)CCN(C)C,2,1,·,0,4033,·
CCOc1cc(Br)c(CN2C(=O)NC3(CCCCCC3)C2=O)cc1OCC,-5,0,-5,0,5508,6
Cc1cccc2c1OCC/C2=N\NC(=O)COc1ccccc1,-1,0,1,-2,20669*,10
COc1cccc(C2CC(c3cccs3)=NN2C(=O)CSC2=NN3CCCC(=O)N=C3S2)c1OC (stereo not drawn),-6,-4,4,-1,4705,53*
Cc1ccc(S(=O)(=O)N2CCOCC2)cc1C(=O)NCCc1ccc(Cl)cc1,-1,-1,-3,0,3111,·
CCOC(=O)[C@]12CCC=C1N(Cc1cccc3ccccc13)C(=O)[C@H](CC(=O)NCCc1ccccc1OC)C2,-6,-15,·,-1,6676,·
CCC1(CC)Cc2ccccc2-c2nc(NCCO)[nH]c(=O)c21,7,-1,-1,3,20997*,4
CCCNC(=O)Cc1ncn[nH]1,-1,2,4,-2,20413*,15
Oc1ccccc1Nc1nc(NCc2ccccc2)c2ccccc2n1,-9,-9,57*,0,5505,13
O=C(Cc1cccs1)Nc1ccc(F)c(S(=O)(=O)N2CCOCC2)c1,-1,-9,-4,0,3754,·
CCC(=NC1CC1)c1c(O)n(C2CCCCC2)c(=O)[nH]c1=O,2,-4,7,-2,9885,5
Nc1nonc1C(=O)NCCN=Cc1ccccc1O,0,2,-1,-1,3188,16
O=c1c2ccccc2nc(SCc2cc(F)cc3c2OCOC3)n1Cc1ccco1,-8,-3,-14,-2,24180*,26
Cn1c(SCCCC(=O)c2ccccc2)nnc1-c1ccncc1,2,2,3,?,19499*,40
CC(C)NC(=O)N1Cc2cc(C(=O)NC3CCCC3)nc(-c3cccc(-c4cccnc4)c3)c2[C@@H]1CCO,-8,-3,·,-1,6476,·
CS(=O)(=O)Nc1ccc(C(=O)Nc2ccccc2C(=O)N2CCCC2)cc1,-1,-1,8,1,20057*,-14
CN(C)CCOCCSc1ccc(Cl)cc1,-5,-7,-2,-2,23961*,26
Cc1c(C(=O)N2CCc3ccccc32)oc2c1C(=O)CC(C)(C)C2,1,0,2,2,23325*,-4
O=C1CCCc2c1nn(-c1ccccc1)[n+]2[O-],10,-16,5,10,18962*,-5
COc1cccc(OC)c1-c1nn2c(-c3ccccc3Cl)nnc2s1,2,0,4,0,21844*,13
COc1ccc(NC2c3ncccc3C(=O)N2Cc2ccccc2)c(OC)c1 (stereo not drawn),-49,-8,0,-2,8556,13
